In PubChem BioAssay AID504444 (National Center for Advancing Translational Sciences (NCATS), 2011):
Values joined by “and” are separate entries in the source; they are usually repeats but may differ in a detail not shown here. Equal entries are not always repeated. Among all 360,000 compounds or so, about 7,500 (2.1%) were called active. A call without a number means that no potency is given here. About 20% were inconclusive and are not listed. Calls come from the whole dose curve; as a rule, active = well fitted inhibition curve with a large enough effect; inconclusive = small, poorly fitted or top-dose-only effect, or effect the other way; inactive = flat fitted curve, though single readings scatter. The full list was thinned out, with actives kept by preference. A structure can be active in one record and inactive in another.

Assay: Nrf2 qHTS screen for inhibitors; note: nearly all actives have a fitted effect of over 60% in size
Conditions: A549 ARE-Fluc reporter, luciferase luminescence, 18-24 h; series mostly up to 46 µM
Procedure, shortened: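 Two sequential reads on A549 ARE_Fluc cells exposed to compound for 18-24 h: a CellTiter-Fluor fluorescence read for viability, then a luciferase luminescence read for Nrf2/ARE activity.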
Potency is the fitted concentration of half-maximal effect.

Structure (SMILES)	Potency	activity change, negative = inhibition
Cc1cc(-c2ccc(C)c(S(=O)(=O)NCCCN(Cc3ccccc3)C(C)C)c2)on1	inactive	–
CCN1CCC(N(Cc2ccc(F)cc2)C(=O)Nc2cc(C)ccc2C)CC1	inactive	–
Cc1oc2ccc(O)c(CN3CCCCC3)c2c1C(=O)Nc1cccc(C(F)(F)F)c1	inactive	–
CN(C)c1ccc(NC(=O)CSc2nc(-c3ccco3)cc(C(F)(F)F)n2)cc1	inactive	–
CCN(CC)c1ccc(NC(=O)CN2C(=O)c3cccnc3Oc3ccc(Cl)cc32)c(C)c1	inactive	–
CCOc1ccc(NC(=O)CCC(=O)N/N=C/c2ccc([N+](=O)[O-])s2)cc1	inactive	–
COc1ccc(-c2nc3ccccc3s2)cc1NC(=O)COc1ccccc1C	inactive	–
O=C(Nc1nnc(SCc2ccc(Cl)cc2Cl)s1)C1COc2ccccc2O1 (stereo unspecified)	inactive	–
Cc1cccc(C(=O)OCC(=O)Nc2sc3c(c2C#N)CCC3)c1	inactive	–
O=C(Nc1ccccc1)Oc1cccc2cccnc12	inactive	–
O=C(CC(O)(C(F)(F)F)C(F)(F)F)Nc1ccc(Cl)c(Cl)c1	2.91 µM (active)	–
CC(=O)c1ccc(-c2nnc(CCC(=O)N(C)Cc3cnc4ccccn34)o2)s1	inactive	–
O=c1n(Cc2cccc(C(F)(F)F)c2)c2ccccc2c2nc(-c3ccccc3)nn12	inactive	–
CCn1nccc1C(=O)Nc1ccc(Cl)c(Cl)c1	inactive	–
C=CCC[C@@H](Cc1ccc(F)cc1)C(=O)O[C@H](CNC(=O)[C@H](CC=C)CC(=O)N(CCO)Cc1ccccc1)c1ccccc1	18.4 µM (active)	–
COc1cccc(-c2nc(CS(=O)(=O)CC(=O)N3CCN(c4cc(C)ccc4C)CC3)c(C)o2)c1	2.59 µM (active)	–
COc1ccc(C(=O)COC(=O)c2ccc([N+](=O)[O-])s2)cc1OC	inactive	–
COc1ccc(CCNC(=O)CCCCn2c(=O)c3ccccc3n(Cc3ccccc3)c2=O)cc1OC	inactive	–
O=C1OC(Oc2ccc(Br)cc2)(c2ccccc2)c2ccccc21 (stereo unspecified)	inactive	–
CCc1ccc(NC(=O)CCCc2nnc3n(CCCOC)c(=O)c4sccc4n23)cc1	inactive	–
CCOC(=O)c1ccccc1NC(=O)CSc1nc2c(sc(=S)n2CC)c(=O)[nH]1	inactive	–
CCOC(=O)c1cc(=O)c2ccc(OCc3ccccc3)cc2o1	inactive	–
CC(C)c1ccc(C2CC(=O)N3CN(C4CCCCC4)CSC3=C2C#N)cc1 (stereo unspecified)	inactive	–

Structure (SMILES)	Potency	activity change, negative = inhibition
CCOc1ccc(NC(=O)c2ccc(NC(=O)COC(=O)c3ccc(NC(=O)CC#N)cc3)cc2)cc1	inactive	–
CCc1cccc(NC(=O)CN(c2ccc(C)c(C)c2)S(=O)(=O)c2ccsc2C(=O)OC)c1	inactive	–
COc1ccccc1C(=O)NCCC(=O)N(C)Cc1cccnc1	inactive	–
CCc1ccccc1OCC(=O)Nc1ccc(C)c(S(=O)(=O)N2CCCCCC2)c1	25.9 µM (active)	–
O=C(CN1C(=O)COc2ccc(S(=O)(=O)N3CCCCCC3)cc21)N1CCN(c2cccc(C(F)(F)F)c2)CC1	inactive	–
COc1ccc2cc(CNc3ccc(OC)c(OC)c3)c(=O)n(CC(=O)Nc3ccccc3F)c2c1	inactive	–
Nn1c(SCC(=O)NC2CCCc3ccccc32)nnc1C1CC1 (stereo unspecified)	inactive	–
Cc1cccc(N2CCN(C(=O)CCS(=O)(=O)c3ccc4c(c3)NC(=O)C(C)S4)CC2)c1C (stereo unspecified)	2.59 µM (active)	–
C#CCOc1ccc(C2CC(=O)Nc3c2c(C)nn3-c2nc(C)cc(C)n2)cc1 (stereo unspecified)	inactive	–
CCOc1ccc(S(=O)(=O)c2cn(Cc3ccccc3)c3ccc(OCC)cc3c2=O)cc1	inactive	–
CC(C)Cn1c(=O)c2ccccc2n2c(-c3cccc(Cl)c3)nnc12	inactive	–
CN1CCN(C2(CNC(=O)COc3ccc(C(C)(C)C)cc3)CCCCC2)CC1	inactive	–
O=[N+]([O-])c1ccc(S(=O)(=O)N2CCN(c3nc(-c4ccccc4)nc4ccccc34)CC2)cc1	inactive	–
COC(=O)Cn1cc(C(=O)c2cccs2)c2ccccc21	inactive	–
COc1ccccc1CNS(=O)(=O)c1cc(Br)cc2c1N(C(C)=O)C(C)C2 (stereo unspecified)	–	1.68% [at 9.27 µM] (inactive)
COc1ccc(CNC(=O)c2cc3c(s2)-c2ccccc2OC3)cc1	inactive	–
C[C@@H]1NS(=O)(=O)c2cc(Cl)ccc2O[C@@H]1c1ccccc1	inactive	–
COc1ccc(C(=O)NC(=S)NNC(=O)c2c(-c3ccccc3)noc2C)cc1	23.1 µM (active)	–
COc1ccc(CNC(=O)c2ccc(NC(=O)N3CC4CCCN4c4ccccc43)cc2)cc1 (stereo unspecified)	inactive	–
O=C(Nc1ccncc1)c1c(F)cccc1F	9.2 µM (active)	–
COc1ccc(C(CNC(=O)c2cccc(S(=O)(=O)Nc3ccc(Br)cc3)c2)N(C)C)cc1 (stereo unspecified)	inactive	–
O=C(/C=C/c1ccccc1)c1ccccc1O	3.66 µM (active)	–
COc1cc(OC)cc(-c2c(-c3cccs3)c3cc(-c4ccc(OC)nc4)ccc3n2C)c1	inactive	–

Structure (SMILES)	Potency	activity change, negative = inhibition
COc1cccc(Cn2c(SCc3ccc(C(=O)N4CCC(C)CC4)cc3)nc3ccncc32)c1	20.6 µM (active)	–
CN(C)C(=O)CCc1ccc2c3c([nH]c2c1)[C@]1(CCC2CCCC2)[C@@H](C(=O)N2CCOCC2)C[C@H](CC(=O)NCc2ccco2)C(=O)N1CC3	inactive	–
O=C(COC(=O)C1CCCO1)Nc1nc(-c2ccc(F)cc2)cs1 (stereo unspecified)	inactive	–
Cc1nn(-c2ccccc2)c2c1C(c1ccc(F)cc1)C(C#N)=C(N)O2 (stereo unspecified)	inactive	–
Cc1oc2ncnc(N3CCCCC3)c2c1C(=O)N1CCN(c2cccc(Cl)c2)CC1	inactive	–
CSCc1nnc(NC(=O)c2ccc(S(=O)(=O)N3CCCCC3C)cc2)o1 (stereo unspecified)	20.6 µM (active)	–
Cc1cccc(N2O[C@H]3C=CC2CCCC3)n1	inactive	–
CCOc1cc(/C=C(/C#N)c2ccc(Cl)cc2)cc(Cl)c1OCC(=O)O	8.2 µM (active)	–
O=C(CN1CCN(c2ccc(Cl)cc2)CC1)c1ccccc1	inactive	–
CCN(Cc1ccncc1)C(=O)CCc1ccccc1	inactive	–
CCc1cc2c(cc3c(=O)n(CC(=O)NCc4cccc(Cl)c4)nc(CC)n32)s1	inactive	–
COc1ccc(Br)cc1/C=N/Nc1ccc(S(=O)(=O)Nc2ccccc2C(=O)O)cc1[N+](=O)[O-]	inactive	–
CCCCn1c(SCc2ncc(-c3ccccc3)o2)nc2cc(S(N)(=O)=O)ccc21	14.6 µM (active)	–
Cc1ccc(S(=O)(=O)N2CCN(C(=O)Cn3c(=O)cnc4ccccc43)CC2)c(C)c1	inactive	–
CCOC(=O)c1ccc(NC(=S)N2CCN(c3ccccn3)CC2)cc1	inactive	–
COc1cccc(/C=N/Nc2cc(C)nc(-c3ccccc3O)n2)c1O	14.6 µM (active)	–
COc1cc(OC)cc(-c2c(C#Cc3ccsc3)c3cc(-c4ccc(OC)cc4F)ccc3n2C)c1	inactive	–
COc1ccc(NC(=O)/C(N=Nc2cccc(S(=O)(=O)Nc3ccc(SC(F)F)cc3)c2)=C(\C)O)cc1	inactive	–
Cc1n[nH]c(C)c1S(=O)(=O)N1CCCC(C(=O)Nc2ccc(Br)cc2)C1 (stereo unspecified)	inactive and 14.6 µM (active)	–
CCOC(=O)C1=C(CN2CCc3ccccc32)NC(=O)NC1c1cccc([N+](=O)[O-])c1 (stereo unspecified)	inactive	–
O=S(=O)(c1ccc(Br)cc1)c1nnn2c1nc(NC1CCCCCC1)c1sccc12	inactive	–
Cc1cccc2nc(-c3ccc(Cl)s3)c(Nc3ccc4c(c3)OCCO4)n12	inactive	–
Cc1ccc(-c2nnc3ccc(SCC(N)=O)nn23)cc1	inactive	–

Structure (SMILES)	Potency	activity change, negative = inhibition
Cc1cccc(CC2(O)C(=O)Nc3ccccc32)n1 (stereo unspecified)	inactive	–
COc1ccc(S(=O)(=O)N2C[C@H]3CON(C)[C@H]3C[C@H]2c2cccc(Br)c2)cc1	inactive	–
Cc1cccc(Nc2nc(NCCO)nc(N3CCCC3)n2)c1	inactive	–
COc1ccccc1Nc1c2c(nc3ccc(NC(=O)/C=C/c4cc(OC)c(OC)c(OC)c4)cc13)CCCC2	–	4.54% [at 9.27 µM] (inactive)
Cc1cc(NC(=O)COC(=O)COc2ccc(Cl)cc2C)c([N+](=O)[O-])cc1C	inactive	–
COc1ccccc1C(=O)Nc1c(C(=O)N(C)Cc2ccccc2)sc2nc(C)c(Cl)c(C)c12	14.6 µM (active)	–
COCCNC(=O)Cn1cc(C(=O)c2cccs2)c2ccccc21	inactive	–
Cc1ccc(NC(=O)COc2ccc(/C=N\NC(=O)c3cccnc3)cc2)cc1C	inactive	–
CC1CCN(C(=O)c2cc3nc(C4CC4)cc(C(F)(F)F)n3n2)CC1	18.4 µM (active)	–
CCc1ccc(CN(C)Cc2nc(Cc3ccccc3)no2)nc1	inactive	–
Oc1ccc(Br)cc1C1C=C(c2ccc3c(c2)OCO3)NC(c2ccc(Cl)cc2)N1 (stereo unspecified)	inactive	–
CCOC(=O)c1cccc(NS(=O)(=O)c2c(C(=O)N3CCCCCC3)c(C)n(C)c2C)c1	inactive	–
CCC(CC)COC(=O)C1=C(C)NC(=O)NC1c1ccc([N+](=O)[O-])cc1 (stereo unspecified)	25.9 µM (active)	–
CN(Cc1cnccn1)C(=O)c1cc(COc2cccc(C(F)(F)F)c2)on1	inactive	–
COc1cc(C(=O)NCC2(c3ccccc3)CCCC2)ccc1OC(C)C	inactive	–
S=C(Nc1cccc(Cl)c1)Nc1ccc2c(c1)OCCO2	inactive	–
CN1CCOC1c1ccc(C2OCCN2C)cc1 (stereo unspecified)	inactive	–
COc1ccccc1C(=O)c1ccccc1C(=O)c1ccccc1	inactive	–
CCC(=O)Nc1nc2ccccc2n1Cc1ccccc1C	inactive	–
COc1ccc(CNC(=O)COC(=O)c2ccc(C)c(S(=O)(=O)N3CCOCC3)c2)cc1OC	inactive	–
C(=N\N1CCN(c2ccccn2)CC1)/C1=C(N2CCOCC2)C(=C/c2ccccc2)/CC1	inactive	–
Cc1cc(C(=O)Nc2c(C)nn(Cc3ccccc3)c2C)on1	inactive	–
